Counter-ions that a name gives are not always drawn.
What follows are compounds tested on Saccharomyces cerevisiae BY4741 SeMeCo community (assay: z-score of subpopulation abundance vs DMSO median, subpopulation auxotrophic for UM; higher = larger share of this subpopulation than in DMSO controls). Conditions: 10 µM; 24 h; SM minimal medium; subpopulation (auxotrophy): UM.
Summary of the method: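 Automated confocal microscopy of paraformaldehyde-fixed cells was used to follow a Saccharomyces cerevisiae BY4741 community carrying four plasmids, each restoring one auxotrophy and encoding a distinct fluorescent protein. The community was pre-grown overnight to OD600 1.0, diluted to 0.3, and added at 70 µl to 384-well plates acoustically predosed with library drugs (10 µM final) for 24 h of growth in minimal SM medium. Single-auxotroph fluorescent strains set thresholds and autofluorescence correction, and each subpopulation's abundance was scored as a z-score against the vehicle-well median.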

SMILES | z-score of subpopulation abundance
CC(C(=O)O)c1ccc(C(=O)c2cccs2)cc1 (configuration not stated) [Suprofen] | -0.8
COc1cccc2c1C(=O)c1c(O)c3c(c(O)c1C2=O)C[C@@](O)(C(=O)CO)C[C@@H]3O[C@H]1C[C@H](N)[C@H](O[C@@H]2CCCCO2)[C@H](C)O1 [Pirarubicin] | -3.46
N=C(N)NC(=N)N1CCOCC1 [Moroxydine HCl] | 0.37
Nc1c(CC(=O)O)cccc1C(=O)c1ccccc1 [Amfenac Sodium Monohydrate] | -0.16
CN1CCN(c2c(F)cc3c(=O)c(C(=O)O)cn4c3c2OCN4C)CC1 [Marbofloxacin] | -0.02
CN1CCOC(c2ccccc2)c2ccccc2C1 (configuration not stated) [Nefopam HCl] | 0.37
COc1ccc(C(C)=O)c(O)c1 [Paeonol] | 0.01
NC[C@@H]1O[C@H](O[C@H]2[C@@H](O)[C@H](O[C@@H]3[C@@H](O)[C@H](N)C[C@H](N)[C@H]3O[C@H]3O[C@H](CO)[C@@H](O)[C@H](O)[C@H]3N)O[C@@H]2CO)[C@H](N)[C@@H](O)[C@@H]1O [Paromomycin Sulfate] | -0.2
CN(C)CCC=C1c2ccccc2C=Cc2ccccc21 [Cyclobenzaprine HCl] | 1.09
COc1cc(NS(=O)(=O)c2ccc(N)cc2)nc(OC)n1 [SulfadiMethoxine sodium] | -0.12
CCN1CCN(c2cc3c(cc2F)c(=O)c(C(=O)O)cn3C2CC2)CC1 [Enrofloxacin] | 0
O=C1CN(/N=C/c2ccc(-c3ccc([N+](=O)[O-])cc3)o2)C(=O)N1 [Dantrolene sodium] | -2.91

From the supplement of paper PMC8975748
